SMILES strings stand for the structures. Records with an inconclusive call do not appear. A number with no mark means an inactive call. The source made the active and inactive calls.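 The calls were made as follows: active = dose-dependent loss of cell ATP signal giving a full or clear fitted curve, ranked by lower potency value; inconclusive = weak partial curve or response only at the top dose; inactive = no loss of viability signal.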
Potency is read from the fitted curve at half-maximal effect.

A short description of this assay: Cell Viability - Jurkat (AID 426).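 Also: cells exposed to compound for 40 hours at 37 °C before ATP read.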 The following applies: qHTS. The text has this:
NIH Chemical Genomics Center [NCGC]
NIH Molecular Libraries Screening Centers Network [MLSCN]
National Institutes of Environmental Health Sciences [NIEHS]
National Toxicology Program [NTP]
We have developed a 1536-well cell-based assay for quantitative high throughput screening (qHTS) against a number of cell lines to determine in vitro cytotoxicity of small molecules. This particular assay uses the Jurkat cell line (Clone E6-1) which is derived from the human T cell leukemia.
NCGC Assay Protocol Summary:
The CellTiter-Glo luminescent cell viability assay (Promega) is a homogeneous method to measure the number of viable cells in culture. The end point readout of this assay is based on quantitation of intracellular ATP, an indicator of metabolic activity, using the luciferase reaction. Luciferase catalyzes the oxidation of beetle Luciferin to oxyluciferin and light in the presence of ATP. The luminescent signal is proportional to amount of ATP present.
Using the CellTiter-Glo luminescent cell viability assay, the amount of cellular ATP was measured in the Jurkat cell line with complete culture medium following compound treatment for 40 hours. The assay was performed in opaque white Kalypsys 1536-well plates. In the screen, tamoxifen and doxorubicin were used as positive controls. Library compounds were measured for their ability to cause acute toxicity in the cell line, as reflected by a decrease in intracellular ATP levels, in a concentration-dependent manner. […] AC50 values were determined from concentration-response data modeled with the standard Hill equation.
qHTS protocol for CellTiter Glo Jurkat cellular assay
[Step] [Parameter] [Value] [Description]
1. Reagent; 5 uL; 5000 Jurkat cells/well
3. Controls; 23 nL; Tamoxifen 0.34 uM to 100 uM & Doxorubicin 0.02 nM to 100 uM
4. Time; 40 hr; 37 °C incubation
5. Reagent; 5 uL; CellTiter Glo reagent
6. Time; 20 min; Room Temperature
7. Detection; Luminescence; Viewlux plate reader
Keywords: cell viability, cytotoxicity, Jurkat cell line, luminescence, NTPHTS, NTPHTS_NCGC, NIEHS, EPA, DSSTox, MLSMR, MLSCN, NIH Roadmap, qHTS, NCGC
In the case of `O=[N+]([O-])c1cc(C(F)(F)F)ccc1Cl`, the Potency was greater than 92 µM. On to `CCCCCCCCC`, for which the Potency was greater than 92 µM.

Regarding `CC(C)(C)OCC1CO1` (stereo not given), the Potency is greater than 92 µM.

On to `O=C(O)CNC(=O)c1ccc([N+](=O)[O-])cc1`, for which the Potency is greater than 92 µM. Turning to `CC1=C(/C=C/C(C)=C/C=C/C(C)=C\C=O)C(C)(C)CCC1`, the Potency was 22.2 µM (active). As to `Cc1ccc(C)c([N+](=O)[O-])c1`, the Potency is greater than 92 µM. For `O=CNc1ccccc1` the value was greater than 92 µM.

For `CCCC(C)CO` (stereo not given), the Potency is greater than 92 µM. Turning to `CCCCCCCN`, the Potency was greater than 92 µM. On to `O=C(O)c1ccc(C(=O)O)cc1`, for which the Potency is greater than 92 µM. Consider `N#CCc1ccccc1[N+](=O)[O-]`, for which the Potency is greater than 92 µM. For the compound `O=C1NC(=O)c2cc([N+](=O)[O-])ccc21`, the Potency was greater than 92 µM. `CCNS(=O)(=O)c1ccc(C)cc1`: the Potency is greater than 92 µM. For `CCOC(C)(C)C` the value was greater than 92 µM; for `O=Cc1ccc(Cl)cc1`, greater than 92 µM; for `CC(=O)c1nccs1`, greater than 92 µM. Regarding `c1ccsc1`, the Potency is greater than 92 µM. As to `CCOC(=O)C(C)C(C)=O` (stereo not given), the Potency is greater than 92 µM. Take `Cc1c(N)cccc1[N+](=O)[O-]`: the Potency was greater than 92 µM.

`CCCCOCCOCCOCCCC`: the Potency is greater than 92 µM. As for `OCCO`, the Potency was greater than 92 µM. For the compound `Nc1nc(-c2ccccc2)cs1`, the Potency was greater than 92 µM.

As to `Nc1c(Cl)cc(Cl)cc1Cl`, the Potency was greater than 92 µM.

Regarding `CC(=O)OC(C)=O`, the Potency was greater than 92 µM. With `Cc1ccc(C)c(O)c1` the figure was greater than 92 µM; with `CC(C)(c1cc(Br)c(OCC(Br)CBr)c(Br)c1)c1cc(Br)c(OCC(Br)CBr)c(Br)c1` (stereo not given), 46.9 µM (active); with `C=C(C)C(=O)OCCCCCCCCCC`, greater than 92 µM. On to `BrC(Br)C(Br)Br`, for which the Potency is greater than 92 µM.

For `COc1ccc(OC)cc1`, the Potency was greater than 92 µM. In the case of `Nc1ccc(Cl)cc1[N+](=O)[O-]`, the Potency was greater than 92 µM. For the compound `O=[N+]([O-])c1ccccc1CCO`, the Potency was greater than 92 µM.

As for `NS(=O)(=O)O`, the Potency is greater than 92 µM. With `COC(=O)CCCC(=O)OC`, the Potency was greater than 92 µM. `BrC/C=C/CBr`: the Potency is greater than 92 µM. Take `O=C(O)c1ccccc1Cl`: the Potency is greater than 92 µM. With `COC(=O)CS`, the Potency was greater than 92 µM. As for `Cc1ccccc1C(=O)O`, the Potency was greater than 92 µM. With `Cc1ccc(Br)cc1` the figure was greater than 92 µM; with `Cc1ccc(S(=O)(=O)NC2CCCCC2)cc1`, greater than 92 µM; with `CCNc1ccccc1`, greater than 92 µM.
